Assay results published in PubChem BioAssay.
The source made the active and inactive calls.

assay: changes in parasitized red cell lysis, either direction – P. falciparum Indochina, OD700, 3 h, PSAC antagonist project, primary screen (AID 1156); conditions: P. falciparum-infected erythrocytes, osmotic lysis, higher = more signal, called active from +8 up or from −8 down

z-score, inactive:
COC(=O)[C@H](Cc1ccccc1)N1CC(/C=C/C2CC2)=C[C@H]1[C@H](O)Cc1ccccc1 -0.377
C=CC[C@]1(C(=O)NCCN2CCOCC2)N=C(c2ccc(OCCCO)cc2)O[C@H]1c1ccccc1CN=[N+]=[N-] 2.57
COC(=O)[C@@]1(Cc2ccc(F)cc2)[C@H]2c3cc(C(=O)N4CCCC4)n(CCc4ccc(O)c(O)c4)c3C[C@H]2CN1C(=O)c1ccccc1 0.718
[N-]=[N+]=NCc1ccccc1[C@H]1OC(c2ccc(OCCCO)cc2)=N[C@@]1(CCS(=O)(=O)c1ccccc1)C(=O)NCC(O)CO (stereo not given in full) 2.23
C[C@]1(C(=O)NC2CC2)c2ccccc2C(=O)N(Cc2ccccc2)[C@H]1c1ccc(CO)cc1 0.475
COC(=O)C(CC#Cc1ccc2c(c1)[C@]1(C(=O)N2)[C@H](c2ccccc2OCCO)N2[C@H](c3ccccc3)[C@H](c3ccccc3)OC(=O)[C@H]2[C@@H]1C(=O)NC[C@H](O)c1ccccc1)C(=O)OC 0.984
COCCOC(=O)N1C(=O)[C@@]2(c3cc(C#CCCO)ccc31)[C@H](C(=O)Nc1nc3ccccc3s1)[C@H]1C(=O)O[C@H](c3ccccc3)[C@H](c3ccccc3)N1[C@@H]2c1ccccc1OCCO 0.286
COCCOC(=O)N1C(=O)[C@@]2(c3cc(C#CC4=CCCCC4)ccc31)[C@H](c1ccc(O)cc1)N1[C@H](c3ccccc3)[C@H](c3ccccc3)OC(=O)[C@H]1[C@@H]2C(=O)N1CCN(c2ncccn2)CC1 0.299
C[C@@H]1NC(=O)[C@@]23C(=O)N[C@@H](Cc4ccccc4)C2[C@H](C)[C@@]2(C)O[C@H]2C3/C=C/C/C=C\CNC(=O)[C@@H]2CCCN2C1=O (stereo not given in full) -1.12

assay: plasmodial surface anion channel blockers, osmotic lysis – cell-based, P. falciparum Indochina, OD700, 18 h, primary screen (AID 1157); conditions: P. falciparum Indochina infected erythrocytes, osmotic lysis OD700, 18 h; higher = more signal, called active from +8 up or from −8 down

z-score, inactive:
OCCCC1=CC(c2ccc(CN3CCCC3)cc2)N(Cc2sc3ccccc3c2Cl)CC1 (stereo not given) 1.19
CC(C)C(CO)N1C(=O)[C@@H]2C3C(=O)OCCC/C=C\[C@H]3OC23C=CCN(C(C)(C)C)C(=O)[C@@H]13 (stereo not given in full) 0.478
O=c1n(-c2ccccc2)c(=O)n2n1CC(COc1ccccc1)=C([C@H](O)CCc1ccccc1)[C@@H]2CO -1.51
CC(C)C(=C=CC[C@H](O)c1cccc(OCCO)c1)C[C@H](O)c1cc(Cl)cc(Cl)c1O 0.847
CC(C)(C)OC(=O)CC[C@]1(C(=O)NCC(O)CO)N=C(c2ccc(OCCCO)cc2)O[C@H]1c1ccccc1 (stereo not given in full) -1.32
COC(=O)[C@@]1(Cc2ccccc2)[C@H]2c3cc(C(=O)N(C)C)n(CCc4ccc(O)c(OC)c4)c3C[C@H]2CN1C(=O)c1ccccc1 0.667
C=CCNC(=O)[C@@H]1[C@H]2C(=O)O[C@H](c3ccccc3)[C@H](c3ccccc3)N2[C@H](c2ccc(O)cc2)[C@@]12C(=O)N(C(=O)OCCOC)c1ccc(C#CC3(O)CCCCCC3)cc12 0.682
CCCC[C@@H]1C[C@H]1[C@@H](NC(=O)c1cccs1)c1ccc(C(F)(F)F)cc1 0.592
COCCOC(=O)N1C(=O)[C@@]2(c3cc(C#Cc4ccc(OC)cc4)ccc31)[C@H](c1ccccc1OCCO)N1[C@H](c3ccccc3)[C@H](c3ccccc3)OC(=O)[C@H]1[C@@H]2C(=O)N1CCCCCCC1 -0.122
Cc1ccccc1C(O)C1C=CC2C(=O)N(C)C(=O)C2N1N(c1ccccc1)c1ccccc1 (stereo not given) 1.25
Cc1ccc(S[C@]2(C(=O)NCC(F)(F)F)CC(=O)N(Cc3ccccc3C(F)(F)F)[C@@H]2c2ccc(CO)cc2I)cc1 0.205
CC(C)N1C(=O)C[C@@](C(=O)NCCCN(C)C)(c2ccc([N+](=O)[O-])cc2)[C@H]1c1ccc(CO)cc1 0.891
CCOc1cc(C(O)C2C=CC3C(=O)N(c4ccccc4)C(=O)C3N2Nc2ccc(C#N)cc2)ccc1O (stereo not given) 1.27
CN(C)C(=O)[C@@]1(Cc2ccccc2CN=[N+]=[N-])N=C(c2ccc(OCCCO)cc2)O[C@H]1c1ccccc1CN=[N+]=[N-] 0.515
C=CC[C@]1(C(=O)O)COC(c2ccc(OCCCO)cc2)=N1 0.2
C=CCC(OC(C)=O)[C@@H]1[C@@H](N(Cc2cccc3ccccc23)C(=O)Cc2ccc(OC)cc2)c2cc(OCCCO)ccc2N1C(=O)c1ccc2ccccc2n1 (stereo not given in full) 0.385
